From the supplement of paper PMC7156485

Key:
Conditions in all cases: concentration: 10 µM; 24 h
HCC1569 [1] = assay: cell number relative to DMSO (% of DMSO); higher = more cells (less growth inhibition / toxicity)
How it was run: (§1)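 HCC1569 and TDF cells were seeded at 800 per well in 384-well plates in RPMI with 10% FBS and treated with compounds at 10 µM for 24 h at 37 °C, in triplicate. After fixation in 3.7% formaldehyde, cells were stained with a rabbit anti-H1.0 antibody, an AlexaFluor 647 secondary and DAPI, and six fields per well were imaged at ×10. H1.0 nuclear intensity or cell number is given as percent of the plate control, using the median of replicates, with HCC1569 values smoothed for positional effects.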

TDF [2] = assay: as above
How it was run: as §1

TDF [3] = assay: H1.0 immunofluorescence intensity relative to DMSO (% of DMSO); higher = stronger H1.0 induction, active = 120 or more
How it was run: as §1

HCC1569 [4] = assay: H1.0 immunofluorescence intensity relative to DMSO (% of DMSO); higher = stronger H1.0 induction, active = 140 or more
How it was run: as §1
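Wherever H1.0 immunofluorescence intensity relative to DMSO is given: TDF is a line of transformed human dermal fibroblasts of mesenchymal origin.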
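Wherever cell number relative to DMSO is given: TDF denotes transformed human dermal fibroblasts of mesenchymal origin.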

Compound	cell number (HCC1569 [1])	cell number (TDF [2])	H1.0 immunofluorescence intensity (TDF [3])	H1.0 immunofluorescence intensity (HCC1569 [4])
Cn1ccnc1 [1-Methylimidazole]	103	105	97.4 (inactive)	98.9 (inactive)
NC(=O)c1cccc(NC(=O)/C=C/c2c[nH]c3ccccc23)c1 [(E)-3-(3-(1H-indol-3-yl)acrylamido)benzamide]	97.9	103	88 (inactive)	118 (inactive)
CC(=O)OC1(C(C)=O)CCC2C3CC(C)C4=CC(=O)CCC4(C)C3CCC21C (configuration not stated) [Medroxyprogesterone 17-Acetate]	105	112	102 (inactive)	89.3 (inactive)
c1cc(-c2sc(-c3ccncc3)c(-c3ccncc3)c2-c2ccncc2)ccn1 [4-[3,4,5-tri(4-pyridinyl)-2-thienyl]pyridine]	98.5	95.1	98 (inactive)	98.9 (inactive)
C[N+](C)(C)CCCCCC[N+](C)(C)C.[Br-].[Br-] [Hexamethonium bromide]	104	103	98.5 (inactive)	102 (inactive)
CCC12CCCN3CCc4c(n(c5ccccc45)C(=O)C1)C32 (single isomer, unassigned; (-)) [(-)-Eburnamonine]	83.7	58.5	118 (inactive)	113 (inactive)
CCCCC1CCC(c2nc(-c3ccncc3)no2)CC1 (configuration not stated) [4-[5-(4-butylcyclohexyl)-1,2,4-oxadiazol-3-yl]pyridine]	94.1	98.3	108 (inactive)	104 (inactive)
CCc1nn(CCCN2CCN(c3cccc(Cl)c3)CC2)c(=O)n1CCOc1ccccc1 [Nefazodone]	98.9	100	95.5 (inactive)	110 (inactive)
